The panel holds about 83,000 compounds, 20% with a hit somewhere; the sample as a whole holds those more often.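 Testing used 96-well plates and a 48-hour single-concentration exposure. Example: -40 means 40% of the starting cells died.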 Calls of active or inactive are those of the source. The calls were made as follows: active = growth percent below 10; inactive = the rest.
Experiments:
Experiment in all cases: NCI-60 one-dose screen, 48 h (100 = growth as untreated, 0 = no growth, -100 = all killed)
Details in all cases: 10 µM unless noted
HCT-15 colon = tested on: HCT-15 colon
HT29 colon = tested on: HT29 colon
SNB-75 CNS = tested on: SNB-75 CNS
SNB-19 CNS = tested on: SNB-19 CNS
U251 CNS = tested on: U251 CNS
PC-3 prostate = tested on: PC-3 prostate
SK-MEL-5 melanoma = tested on: SK-MEL-5 melanoma
UACC-62 melanoma = tested on: UACC-62 melanoma
LOX IMVI melanoma = tested on: LOX IMVI melanoma
SK-MEL-28 melanoma = tested on: SK-MEL-28 melanoma

Measured: growth

[2H]c1cc2c(c([2H])c1F)/C(=C/c1[nH]c(C)c(C(=O)NCCN(CC)CC)c1C)C(=O)N2
inactive: HCT-15 colon 29.9% | HT29 colon 19% | SNB-75 CNS 50.4% | SNB-19 CNS 85.4% | U251 CNS 66.5% | PC-3 prostate 28.3% | SK-MEL-5 melanoma 51% | UACC-62 melanoma 67% | LOX IMVI melanoma 26.5% | SK-MEL-28 melanoma 64.7%

CC(C)C1=C[C@@]23CC[C@H]4[C@](C)(COCCC#N)CCC[C@]4(C)[C@H]2C[C@@H]1[C@@H]1[C@H]3[C@@H](OCCC#N)CC[C@@H]1OCCC#N
active: PC-3 prostate 9.6%
inactive: HCT-15 colon 22.8% | HT29 colon 12.1% | SNB-75 CNS 80.3% | SNB-19 CNS 50.3% | U251 CNS 29.1% | SK-MEL-5 melanoma 39.1% | UACC-62 melanoma 45.3% | LOX IMVI melanoma 40.1% | SK-MEL-28 melanoma 48.7%

Cc1cccc(C)c1NC(=O)CN(CC(C)C)CC(O)COc1ccccc1 (stereo not given)
inactive: HCT-15 colon 90.7% | HT29 colon 85.5% | SNB-75 CNS 86.6% | SNB-19 CNS 108% | U251 CNS 99.7% | PC-3 prostate 86.3% | SK-MEL-5 melanoma 95.5% | UACC-62 melanoma 83.9% | LOX IMVI melanoma 95.3% | SK-MEL-28 melanoma 109%

O=CN1N=C(c2ccc(Cl)cc2)CC1c1cccc(Nc2ccnc3cc(C(F)(F)F)ccc23)c1 (stereo not given)
inactive: HCT-15 colon 71.2% | HT29 colon 58.5% | SNB-75 CNS 74.9% | SNB-19 CNS 70.6% | U251 CNS 64.1% | PC-3 prostate 48.9% | UACC-62 melanoma 63.7% | LOX IMVI melanoma 51.5% | SK-MEL-28 melanoma 90.8%
active: SK-MEL-5 melanoma 1.24%

O=C(O)c1cn(C2CC2)c2cc(N3CCN(Cc4nnc(Nc5ccccc5)o4)CC3)c(F)cc2c1=O
inactive: HCT-15 colon 101% | HT29 colon 93.8% | SNB-75 CNS 82.2% | SNB-19 CNS 108% | U251 CNS 105% | PC-3 prostate 105% | SK-MEL-5 melanoma 106% | UACC-62 melanoma 100% | LOX IMVI melanoma 87.9% | SK-MEL-28 melanoma 100%

CC(=O)c1ccc(NC(=O)CSc2nnc(-c3cc(-c4ccc(C)cc4)nc4ccccc34)o2)cc1
inactive: HCT-15 colon 56.7% | HT29 colon 68.2% | SNB-75 CNS 62.1% | SNB-19 CNS 43.2% | PC-3 prostate 53.4% | SK-MEL-5 melanoma 68.7% | UACC-62 melanoma 90.7% | LOX IMVI melanoma 31.9% | SK-MEL-28 melanoma 99.3%
active: U251 CNS -59.8%

CCN1CCC[C@H]1c1cc(O)c2c(c1OC)C[C@H]1C[C@H]3[C@H](N)C(=O)C(C(N)=O)=C(O)[C@@]3(O)C(=O)C1=C2O
active: HCT-15 colon 1.67% | HT29 colon -4.51% | SNB-75 CNS -4.69% | SNB-19 CNS -0.511% | U251 CNS -8.89% | PC-3 prostate 3.27% | SK-MEL-5 melanoma -46% | UACC-62 melanoma -19% | LOX IMVI melanoma -45.2% | SK-MEL-28 melanoma -10.6%

CC(C)(C#N)c1cc(F)cc(C(=O)Nc2cc(Nc3ncccc3-c3ncnc4nc[nH]c34)ccc2F)c1
active: UACC-62 melanoma 9.35% | LOX IMVI melanoma -23.6%
inactive: HCT-15 colon 37.8% | HT29 colon 10.1% | SNB-75 CNS 78.7% | SNB-19 CNS 58% | U251 CNS 40.7% | PC-3 prostate 54.2% | SK-MEL-5 melanoma 20.3% | SK-MEL-28 melanoma 18.5%

N#Cc1ccc(Oc2ccc3ccc(=O)oc3c2)cc1
inactive: HCT-15 colon 98% | HT29 colon 114% | SNB-75 CNS 97.2% | SNB-19 CNS 89.3% | U251 CNS 91.7% | PC-3 prostate 94.5% | SK-MEL-5 melanoma 103% | UACC-62 melanoma 88.3% | LOX IMVI melanoma 93.4% | SK-MEL-28 melanoma 107%

COc1ccc(/C=C/C(=O)/C=C(/C=C/c2ccc(OC)c(OC)c2)OB(F)F)cc1OC
inactive: SNB-75 CNS 76.8% | SNB-19 CNS 52.9% | PC-3 prostate 31.5% | SK-MEL-5 melanoma 56.6% | UACC-62 melanoma 52.6% | SK-MEL-28 melanoma 29.6%
active: HCT-15 colon 0.848% | HT29 colon 3% | U251 CNS 8.37% | LOX IMVI melanoma 5.12%

Oc1ccccc1-c1nc2c3ccccc3c3ccccc3c2o1
inactive: HCT-15 colon 92.1% | HT29 colon 106% | SNB-75 CNS 89.7% | SNB-19 CNS 95.7% | U251 CNS 82% | PC-3 prostate 77.8% | SK-MEL-5 melanoma 98.6% | UACC-62 melanoma 88.4% | LOX IMVI melanoma 90.6% | SK-MEL-28 melanoma 117%

COc1ccc2c(c1)Oc1nc(N)c(C#N)c(N)c1C2Sc1ccc(O)cc1 (stereo not given)
inactive: HCT-15 colon 65.7% | HT29 colon 102% | SNB-75 CNS 89.7% | SNB-19 CNS 106% | U251 CNS 86.5% | PC-3 prostate 95.9% | SK-MEL-5 melanoma 90.3% | UACC-62 melanoma 101% | LOX IMVI melanoma 87.4% | SK-MEL-28 melanoma 105%

COc1ccc(Nc2cc(NC(=O)CNc3cc(OC)c(Cl)c(OC)c3Cl)ncn2)cc1
inactive: HCT-15 colon 73.5% | HT29 colon 80.9% | SNB-75 CNS 81.3% | SNB-19 CNS 96.8% | U251 CNS 88.5% | PC-3 prostate 57.9% | SK-MEL-5 melanoma 85.1% | UACC-62 melanoma 62.8% | LOX IMVI melanoma 57.2% | SK-MEL-28 melanoma 84.7%

CCCn1c2cc(OCc3cn(-c4ccc(Cl)cc4)nn3)ccc2c2ccnc(C)c21
inactive: HCT-15 colon 67.6% | HT29 colon 30.7% | SNB-75 CNS 92.5% | SNB-19 CNS 80.6% | U251 CNS 47.5% | PC-3 prostate 71.2% | SK-MEL-5 melanoma 70.6% | UACC-62 melanoma 74.9% | LOX IMVI melanoma 65.1% | SK-MEL-28 melanoma 92.3%

O=C(CN1N=C(c2ccc(F)cc2)CCC1=O)Nc1nccs1
inactive: HCT-15 colon 99.3% | HT29 colon 87% | SNB-75 CNS 92.2% | SNB-19 CNS 91.4% | U251 CNS 101% | PC-3 prostate 88.3% | SK-MEL-5 melanoma 98.4% | UACC-62 melanoma 92.5% | LOX IMVI melanoma 98.9% | SK-MEL-28 melanoma 109%

NCCN1CCNCC1
inactive: HCT-15 colon 100% | HT29 colon 98.4% | SNB-75 CNS 92.2% | SNB-19 CNS 95.9% | U251 CNS 102% | PC-3 prostate 92% | SK-MEL-5 melanoma 109% | UACC-62 melanoma 98.1% | LOX IMVI melanoma 101% | SK-MEL-28 melanoma 109%

FC(F)(F)c1ccc2c(Nc3cccc(C4CC(c5ccccc5)=NN4c4ccc(Cl)cc4)c3)ccnc2c1 (stereo not given)
active: HCT-15 colon 5.61% | LOX IMVI melanoma -53.9%
inactive: HT29 colon 19% | SNB-75 CNS 70% | SNB-19 CNS 41.4% | U251 CNS 29.3% | PC-3 prostate 34% | SK-MEL-5 melanoma 75.1% | UACC-62 melanoma 49.4% | SK-MEL-28 melanoma 48.6%

COc1cc(N=Nc2cc(S(=O)(=O)O)cc3cc(S(=O)(=O)O)cc(O)c23)c(C)cc1N=Nc1c(S(=O)(=O)O)cc2cc(Nc3ccccc3)ccc2c1O
inactive: HCT-15 colon 110% | HT29 colon 105% | SNB-75 CNS 91.1% | SNB-19 CNS 104% | U251 CNS 109% | PC-3 prostate 90% | SK-MEL-5 melanoma 105% | UACC-62 melanoma 98.5% | LOX IMVI melanoma 99.4% | SK-MEL-28 melanoma 109%

O=C(/C(=C\c1c(-c2ccccc2)[nH]c2ccccc12)S(=O)(=O)c1ccccc1)c1ccccc1
inactive: HCT-15 colon 57.4% | HT29 colon 65.9% | SNB-75 CNS 45.4% | SNB-19 CNS 73.8% | U251 CNS 58.6% | PC-3 prostate 16.6% | SK-MEL-5 melanoma 47.7% | UACC-62 melanoma 39.8% | LOX IMVI melanoma 58.9% | SK-MEL-28 melanoma 76.2%

COc1ccc(OCC(=O)OC(C)C)cc1
inactive: HCT-15 colon 98.4% | HT29 colon 101% | SNB-75 CNS 85% | SNB-19 CNS 99.2% | U251 CNS 104% | PC-3 prostate 103% | SK-MEL-5 melanoma 96.4% | UACC-62 melanoma 96.6% | LOX IMVI melanoma 87.2% | SK-MEL-28 melanoma 102%

Cc1c(Cl)cccc1NC(=O)c1sc2nc3c(cc2c1N)CN(Cc1ccccc1)CC3
active: HT29 colon 8.14%
inactive: HCT-15 colon 33.6% | SNB-75 CNS 41.9% | SNB-19 CNS 38.4% | U251 CNS 31.9% | PC-3 prostate 43.1% | SK-MEL-5 melanoma 49.1% | UACC-62 melanoma 40.2% | LOX IMVI melanoma 40.4% | SK-MEL-28 melanoma 71.1%

COc1cc(C)ccc1Oc1nc(Nc2ccc(N3CCOCC3)cc2)ncc1N=Cc1cc(C(F)(F)F)cc(C(F)(F)F)c1
inactive: HCT-15 colon 92% | HT29 colon 64.5% | SNB-75 CNS 40.1% | SNB-19 CNS 94.4% | U251 CNS 71.5% | PC-3 prostate 77.4% | SK-MEL-5 melanoma 91% | UACC-62 melanoma 81% | LOX IMVI melanoma 61.3% | SK-MEL-28 melanoma 96.7%

O=C1CC(c2ccc(O)c(O)c2)Oc2cc(O)c([C@@H]3O[C@H](CO)[C@@H](O)[C@H](O)[C@H]3O)c(O)c21 (stereo not given in full)
inactive: HCT-15 colon 102% | HT29 colon 103% | SNB-75 CNS 102% | SNB-19 CNS 102% | U251 CNS 98.1% | PC-3 prostate 97.3% | SK-MEL-5 melanoma 103% | UACC-62 melanoma 105% | LOX IMVI melanoma 104% | SK-MEL-28 melanoma 107%

CCCCc1ccc(N=Nc2ccc(OCC[N+](C)(C)C)cc2)cc1
inactive: HCT-15 colon 61% | HT29 colon 26.3% | SNB-75 CNS 15.4% | PC-3 prostate 24.2% | SK-MEL-5 melanoma 89.4% | UACC-62 melanoma 53.9% | LOX IMVI melanoma 33.6% | SK-MEL-28 melanoma 88.9%
active: SNB-19 CNS 1.8% | U251 CNS -51.1%

N#CCNc1ccc(C(=O)O)cc1
inactive: HCT-15 colon 105% | HT29 colon 101% | SNB-75 CNS 103% | SNB-19 CNS 102% | U251 CNS 95% | PC-3 prostate 94.3% | SK-MEL-5 melanoma 101% | UACC-62 melanoma 107% | LOX IMVI melanoma 98.5% | SK-MEL-28 melanoma 118%

Cc1nc2sc(C(=O)Nc3cccc4ccccc34)c(N)c2cc1C(C)O (stereo not given)
inactive: HCT-15 colon 14.4% | SNB-75 CNS 29% | SNB-19 CNS 34% | U251 CNS 25.4% | PC-3 prostate 30.7% | UACC-62 melanoma 36% | LOX IMVI melanoma 26.9% | SK-MEL-28 melanoma 66.9%
active: HT29 colon 4.82% | SK-MEL-5 melanoma 8.93%

CCCCCCN1C(=O)CN=C1Nc1ccc2cc3ccc(NC4=NCC(=O)N4CCCCCC)cc3nc2c1
active: LOX IMVI melanoma -41.8%
inactive: HCT-15 colon 49% | HT29 colon 15.5% | SNB-75 CNS 61.7% | SNB-19 CNS 48.4% | U251 CNS 22.1% | PC-3 prostate 51% | SK-MEL-5 melanoma 82.6% | UACC-62 melanoma 82.6% | SK-MEL-28 melanoma 85.9%
